Four compounds from PubChem BioAssay (EPA / NIEHS) can be followed below.

Details in all cases: mRNA level, 48 h; actives raise or lower the signal
Read-out in one experiment: MYC, MYC (gene 4609)
The experiment in a line: LTEA_HepaRG_MYC: Life Technologies and Expression Analysis (LTEA) Assay for MYC using HepaRG (AID 2283518). A digest of the protocol:
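Cells are thawed, plated and cultured 48 h, then treated for 48 h with test chemicals (eight half-log concentrations from 100 uM, 0.5% DMSO vehicle). RNA is isolated and MYC expression quantified by qRT-PCR against three housekeeping genes.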

Read-out in experiment [1]: Paternally Expressed 10 (PEG10), PEG10 (gene 23089)
Description: LTEA_HepaRG_PEG10: Life Technologies and Expression Analysis (LTEA) Assay for Paternally Expressed 10 (PEG10) using HepaRG (AID 2283520). A digest of the protocol: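 HepaRG, 48 h post-plating → serum-free induction medium → 48 h chemical exposure (duplicate, 8-pt, max 100 uM, half-log, 0.5% DMSO) → lysis in RLT → TaqMan qRT-PCR for PEG10, ACTB/GAPDH/POLR2A normalisation.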

Read-out in experiment [2]: Nuclear factor NF-kappa-B p105 subunit (Homo sapiens) (UniProt P19838)
Description: LTEA_HepaRG_NFKB1: Life Technologies and Expression Analysis (LTEA) Assay for Nuclear Factor Kappa B Subunit 1 (NFKB1) using HepaRG (AID 2283521). Summed up: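 NFKB1 transcript was measured by TaqMan qRT-PCR on Fluidigm arrays, normalised to three housekeeping genes and fitted in both directions against 0.5% DMSO. HepaRG cells were dosed in duplicate for 48 h in serum-free induction medium, eight half-log steps from 100 uM.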

Read-out in experiment [3]: Protein phosphatase 2A (PPP2R4), PTPA (gene 5524)
Description: LTEA_HepaRG_PPP2R4: Life Technologies and Expression Analysis (LTEA) Assay for Protein phosphatase 2A (PPP2R4) using HepaRG (AID 2283522). Summed up: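 Readout is PPP2R4 transcript level by microfluidic qRT-PCR after 48 h chemical treatment of human HepaRG liver cells. Concentrations spanned 100 uM downward in half-log steps; gain or loss of signal was fitted relative to DMSO.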

Read-out in experiment [4]: Phosphatase and tensin (PTEN), PTEN (gene 5728)
The experiment in a line: LTEA_HepaRG_PTEN: Life Technologies and Expression Analysis (LTEA) Assay for Phosphatase and tensin (PTEN) using HepaRG (AID 2283523). Summed up: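 Differentiated human HepaRG cells, plated 48 h then switched to serum-free induction medium, were exposed in duplicate for 48 h to eight half-log concentrations up to 100 uM in 0.5% DMSO. PTEN mRNA measured by TaqMan qRT-PCR, normalized to ACTB/GAPDH/POLR2A, bidirectional fit versus DMSO.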

Read-out in experiment [5]: solute carrier (SLC22A1), SLC22A1 (gene 6580)
The experiment in a line: LTEA_HepaRG_SLC22A1: Life Technologies and Expression Analysis (LTEA) Assay for solute carrier (SLC22A1) using HepaRG (AID 2283524). A digest of the protocol:
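Human HepaRG cells were plated 48 h, switched to serum-free induction medium, then exposed in duplicate for 48 h to 8-point half-log series from 100 uM in 0.5% DMSO. SLC22A1 mRNA measured by qRT-PCR, normalized to ACTB/GAPDH/POLR2A, fitted bidirectionally versus DMSO.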

Read-out in experiment [6]: Pyruvate Dehydrogenase Kinase 4 (PDK4), PDK4 (gene 5166)
The experiment in a line: LTEA_HepaRG_PDK4: Life Technologies and Expression Analysis (LTEA) Assay for Pyruvate Dehydrogenase Kinase 4 (PDK4) using HepaRG (AID 2283525). Summed up:
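Differentiated human HepaRG cells, pre-cultured 48 h, were exposed in duplicate for 48 h in serum-free induction medium to eight half-log concentrations up to 100 uM in 0.5% DMSO. PDK4 mRNA was quantified by qRT-PCR, normalized to ACTB, GAPDH and POLR2A, bidirectional fitting versus DMSO.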

Read-out in experiment [7]: NAD(P)H dehydrogenase [quinone] 1 (NQO1), NQO1 (gene 1728)
Description: LTEA_HepaRG_NQO1: Life Technologies and Expression Analysis (LTEA) Assay for NAD(P)H dehydrogenase [quinone] 1 (NQO1) using HepaRG (AID 2283526). A digest of the protocol: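 HepaRG, 48 h post-plating → serum-free induction medium → test chemical 48 h (duplicate, 100 uM top, half-log x8, 0.5% DMSO) → RNA isolation → qRT-PCR, ACTB/GAPDH/POLR2A normalization; bidirectional curve fit vs DMSO baseline.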

Read-out in experiment [8]: Nuclear factor erythroid 2-related factor 2 (Homo sapiens) (UniProt Q16236)
Description: LTEA_HepaRG_NFE2L2: Life Technologies and Expression Analysis (LTEA) Assay for Nuclear factor erythroid 2-related factor 2 (NFE2L2) Transcription Factor using HepaRG (AID 2283527). Summed up: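 Differentiated human HepaRG cells in serum-free induction medium were exposed for 48 h to eight concentrations (top 100 uM, half-log dilutions, 0.5% DMSO), in duplicate. NFE2L2 mRNA was quantified by TaqMan qRT-PCR, normalized to ACTB, GAPDH and POLR2A, with bidirectional fitting versus DMSO.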

Read-out in experiment [9]: succinate dehydrogenase complex iron sulfur subunit B (SDHB), SDHB (gene 6390)
The experiment in a line: LTEA_HepaRG_SDHB: Life Technologies and Expression Analysis (LTEA) Assay for succinate dehydrogenase complex iron sulfur subunit B (SDHB) using HepaRG (AID 2283528). A digest of the protocol: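 SDHB transcript level read by TaqMan qRT-PCR, housekeeping-normalised (ACTB, GAPDH, POLR2A), after 48 h chemical treatment of plated HepaRG cells; eight concentrations top 100 uM, half-log steps, 0.5% DMSO, duplicates; fitted both directions against DMSO.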

Read-out in experiment [10]: Signal transducer and activator of transcription 3 (Homo sapiens) (UniProt P40763)
The experiment in a line: LTEA_HepaRG_STAT3: Life Technologies and Expression Analysis (LTEA) Assay for Signal transducer and activator of transcription (STAT3) using HepaRG (AID 2283529). Summed up: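 Differentiated human HepaRG cells in serum-free induction medium were exposed in duplicate for 48 h to eight half-log concentrations up to 100 uM in 0.5% DMSO. STAT3 mRNA was quantified by TaqMan qRT-PCR, normalized to ACTB, GAPDH and POLR2A, and fitted bidirectionally against DMSO.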

Read-out in experiment [11]: solute carrier (SLCO1B1), SLCO1B1 (gene 10599)
The experiment in a line: LTEA_HepaRG_SLCO1B1: Life Technologies and Expression Analysis (LTEA) Assay for solute carrier (SLCO1B1) using HepaRG (AID 2283530). Summed up: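 Gain or loss of SLCO1B1 mRNA is fitted against the 0.5% DMSO vehicle in human HepaRG liver cells treated 48 h at up to 100 uM in half-log steps. Expression comes from qRT-PCR normalized to endogenous controls.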

Read-out in experiment [12]: sulfotransferase 2A1 (SULT2A1), SULT2A1 (gene 6822)
The experiment in a line: LTEA_HepaRG_SULT2A1: Life Technologies and Expression Analysis (LTEA) Assay for sulfotransferase 2A1 (SULT2A1) using HepaRG (AID 2283531). Summed up: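 Cells were plated and cultured 48 h, switched to serum-free induction medium, then dosed in duplicate for 48 h (8 concentrations, max 100 uM). RNA was isolated and SULT2A1 expression measured by qRT-PCR; gain or loss of signal fitted relative to DMSO.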

Read-out in experiment [13]: Transforming Growth Factor (TGFA), TGFA (gene 7039)
Description: LTEA_HepaRG_TGFA: Life Technologies and Expression Analysis (LTEA) Assay for Transforming Growth Factor (TGFA) using HepaRG (AID 2283532). Summed up: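 Differentiated human HepaRG cells, plated 48 h then switched to serum-free induction medium, were exposed in duplicate for 48 h to 8-point half-log series from 100 uM in 0.5% DMSO. TGFA mRNA measured by qRT-PCR, normalized to ACTB/GAPDH/POLR2A, bidirectional fit versus DMSO.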

Read-out in experiment [14]: Transforming Growth Factor (TGFB1), TGFB1 (gene 7040)
Description: LTEA_HepaRG_TGFB1: Life Technologies and Expression Analysis (LTEA) Assay for Transforming Growth Factor (TGFB1) Transporter using HepaRG (AID 2283533). A digest of the protocol:
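Expression change of TGFB1 in human HepaRG cells is measured after a 48 h chemical exposure, up to 100 uM in 0.5% DMSO vehicle. Curves are fitted in both directions relative to the DMSO baseline.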

Read-out in another experiment: TIMP1, TIMP1 (gene 7076)
The experiment in a line: LTEA_HepaRG_TIMP1: Life Technologies and Expression Analysis (LTEA) Assay for TIMP1 using HepaRG (AID 2283534). A digest of the protocol:
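We dosed human liver HepaRG cultures for 48 hours with up to 100 uM test chemical and measured TIMP1 expression by qRT-PCR. Activity in either direction is fitted relative to the 0.5% DMSO vehicle.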

Read-out in experiment [15]: Tumor necrosis factor receptor 1 (TNFRSF1A), TNFRSF1A (gene 7132)
Description: LTEA_HepaRG_TNFRSF1A: Life Technologies and Expression Analysis (LTEA) Assay for Tumor necrosis factor receptor 1 (TNFRSF1A) using HepaRG (AID 2283535). A digest of the protocol: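 Expression of TNFRSF1A in human HepaRG liver cells was measured by qRT-PCR 48 h after chemical dosing (maximum 100 uM). Bidirectional curve fitting used 0.5% DMSO as baseline.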

Read-out in experiment [16]: Thyroid Hormone Responsive (THRSP), THRSP (gene 7069)
Description: LTEA_HepaRG_THRSP: Life Technologies and Expression Analysis (LTEA) Assay for Thyroid Hormone Responsive (THRSP) using HepaRG (AID 2283536). A digest of the protocol:
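Differentiated human HepaRG cells were exposed in duplicate for 48 h in serum-free induction medium to eight concentrations (top 100 uM, half-log steps, 0.5% DMSO). Expression was quantified by TaqMan qRT-PCR, normalized to ACTB, GAPDH and POLR2A, with bidirectional fitting against DMSO.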

Read-out in experiment [17]: Cellular tumor antigen p53 (Homo sapiens) (UniProt P04637)
The experiment in a line: LTEA_HepaRG_TP53: Life Technologies and Expression Analysis (LTEA) Assay for Tumor Protein P53 (TP53) using HepaRG (AID 2283537). Summed up: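 TP53 transcript measured by qRT-PCR, normalized to three housekeeping genes, after 48 h treatment of human HepaRG cultures with chemicals from 100 uM downward in half-log steps (0.5% DMSO vehicle, serum-free induction medium). Up- or down-regulation fitted against DMSO.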

Active and inactive are the calls of the source. Rule for the calls: active = hit-call score of the fitted dose curve at least 0.9, where 1 is the maximum; inactive = score below 0.9.

Broadly, the AC50 is the concentration giving half of the maximal activity seen.

Sequence of Signal transducer and activator of transcription 3 (Homo sapiens) (P40763 whole entry, looked up): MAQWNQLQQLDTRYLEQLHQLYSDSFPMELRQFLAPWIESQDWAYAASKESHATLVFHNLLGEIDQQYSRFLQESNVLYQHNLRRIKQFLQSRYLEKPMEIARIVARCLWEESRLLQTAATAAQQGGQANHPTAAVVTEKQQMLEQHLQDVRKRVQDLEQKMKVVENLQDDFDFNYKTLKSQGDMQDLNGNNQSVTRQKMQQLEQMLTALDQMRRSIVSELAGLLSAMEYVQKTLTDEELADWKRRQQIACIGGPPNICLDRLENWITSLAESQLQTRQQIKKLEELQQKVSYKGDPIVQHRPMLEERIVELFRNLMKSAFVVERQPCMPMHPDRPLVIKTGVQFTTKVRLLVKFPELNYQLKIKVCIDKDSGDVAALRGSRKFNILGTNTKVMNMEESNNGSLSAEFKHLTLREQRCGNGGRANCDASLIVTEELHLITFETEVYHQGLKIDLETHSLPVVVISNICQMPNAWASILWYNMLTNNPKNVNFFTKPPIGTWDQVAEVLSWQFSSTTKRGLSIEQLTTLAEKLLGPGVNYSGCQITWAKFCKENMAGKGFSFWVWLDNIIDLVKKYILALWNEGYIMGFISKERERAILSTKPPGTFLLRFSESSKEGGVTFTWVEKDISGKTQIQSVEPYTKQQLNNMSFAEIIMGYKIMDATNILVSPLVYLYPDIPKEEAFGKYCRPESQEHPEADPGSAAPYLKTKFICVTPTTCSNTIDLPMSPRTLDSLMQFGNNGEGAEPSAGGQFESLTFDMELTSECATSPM
Sequence of Nuclear factor NF-kappa-B p105 subunit (Homo sapiens) (P19838 whole entry, looked up): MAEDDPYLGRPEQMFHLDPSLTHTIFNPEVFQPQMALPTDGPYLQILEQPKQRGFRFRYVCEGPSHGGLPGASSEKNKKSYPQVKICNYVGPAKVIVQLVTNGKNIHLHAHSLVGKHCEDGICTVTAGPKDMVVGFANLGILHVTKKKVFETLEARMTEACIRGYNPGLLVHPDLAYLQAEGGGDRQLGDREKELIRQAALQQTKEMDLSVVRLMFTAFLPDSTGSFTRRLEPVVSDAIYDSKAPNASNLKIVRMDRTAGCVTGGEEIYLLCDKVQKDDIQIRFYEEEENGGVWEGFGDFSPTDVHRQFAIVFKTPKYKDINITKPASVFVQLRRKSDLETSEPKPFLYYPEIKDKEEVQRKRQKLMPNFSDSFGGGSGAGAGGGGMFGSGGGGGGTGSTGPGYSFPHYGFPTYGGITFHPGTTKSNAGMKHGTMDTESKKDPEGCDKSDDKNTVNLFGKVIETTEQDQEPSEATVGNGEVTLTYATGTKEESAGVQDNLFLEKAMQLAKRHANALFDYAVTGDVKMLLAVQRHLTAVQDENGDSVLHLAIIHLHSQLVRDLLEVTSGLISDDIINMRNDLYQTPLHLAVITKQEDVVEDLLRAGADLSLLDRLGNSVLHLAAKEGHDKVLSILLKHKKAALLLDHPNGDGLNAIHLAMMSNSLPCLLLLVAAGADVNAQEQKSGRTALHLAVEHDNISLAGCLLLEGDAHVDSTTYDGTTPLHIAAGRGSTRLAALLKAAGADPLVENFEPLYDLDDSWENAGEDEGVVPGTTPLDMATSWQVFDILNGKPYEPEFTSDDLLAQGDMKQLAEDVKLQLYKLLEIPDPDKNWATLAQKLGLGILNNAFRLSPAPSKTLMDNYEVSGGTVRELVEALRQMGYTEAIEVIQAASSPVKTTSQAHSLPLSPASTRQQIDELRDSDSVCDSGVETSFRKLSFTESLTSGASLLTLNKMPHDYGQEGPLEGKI
Sequence of Nuclear factor erythroid 2-related factor 2 (Homo sapiens) (Q16236 whole entry, looked up): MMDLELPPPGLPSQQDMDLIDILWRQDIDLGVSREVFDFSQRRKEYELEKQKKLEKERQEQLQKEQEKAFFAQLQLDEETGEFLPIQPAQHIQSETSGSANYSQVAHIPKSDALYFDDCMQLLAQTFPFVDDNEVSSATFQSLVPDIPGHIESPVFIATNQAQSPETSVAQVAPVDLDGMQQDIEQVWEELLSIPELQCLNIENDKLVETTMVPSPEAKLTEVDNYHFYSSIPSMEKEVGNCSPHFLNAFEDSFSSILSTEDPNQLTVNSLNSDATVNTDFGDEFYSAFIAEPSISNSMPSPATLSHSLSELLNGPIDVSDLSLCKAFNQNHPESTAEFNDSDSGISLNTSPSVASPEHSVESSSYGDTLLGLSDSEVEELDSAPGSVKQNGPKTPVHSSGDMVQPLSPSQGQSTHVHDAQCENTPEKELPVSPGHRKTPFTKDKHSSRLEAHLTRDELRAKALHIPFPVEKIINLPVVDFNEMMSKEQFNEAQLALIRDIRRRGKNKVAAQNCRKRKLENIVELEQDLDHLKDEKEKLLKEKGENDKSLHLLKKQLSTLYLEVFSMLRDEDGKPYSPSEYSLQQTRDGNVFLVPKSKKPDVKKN
Sequence of Cellular tumor antigen p53 (Homo sapiens) (P04637 whole entry, looked up): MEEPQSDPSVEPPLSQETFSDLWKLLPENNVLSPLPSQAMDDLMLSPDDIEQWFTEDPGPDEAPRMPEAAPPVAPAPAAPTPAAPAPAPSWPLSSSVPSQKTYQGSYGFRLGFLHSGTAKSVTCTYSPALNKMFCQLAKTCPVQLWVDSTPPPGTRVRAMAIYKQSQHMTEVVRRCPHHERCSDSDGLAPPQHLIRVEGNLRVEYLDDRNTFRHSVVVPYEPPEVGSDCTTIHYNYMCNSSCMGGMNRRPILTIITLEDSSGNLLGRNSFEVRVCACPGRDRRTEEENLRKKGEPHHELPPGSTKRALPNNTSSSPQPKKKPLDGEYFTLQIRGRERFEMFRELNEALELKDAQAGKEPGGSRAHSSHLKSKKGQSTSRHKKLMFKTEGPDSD

With `CC(C)OC(=O)C(C)(C)Oc1ccc(C(=O)c2ccc(Cl)cc2)cc1`, the outcome is “inactive” with MYC, MYC (gene 4609); “inactive” in [1]; “inactive” in experiment [2]; “inactive” in [3]; “inactive” in experiment [4]; “inactive” in [5]. Moreover, the call in experiment [7], in experiment [8], in experiment [9], in experiment [10], in [11] and in [12] was inactive. For the same compound, the outcome in experiment [13] is “inactive”; in experiment [14] it was “inactive”; with TIMP1, TIMP1 (gene 7076), “inactive”; in experiment [15], “inactive”; in experiment [16], “inactive”. In addition, the AC50 in experiment [6] is 16.7 µM (active).
As for `Cc1cc(SC2=C(O)C[C@@](CCc3ccc(N)cc3)(C(C)C)OC2=O)c(C(C)(C)C)cc1CO`, the outcome in the experiment with MYC, MYC (gene 4609) is “inactive”; in experiment [1], “inactive”; in experiment [2] it was “inactive”; in experiment [3] it was “inactive”; in experiment [4], “inactive”; in experiment [7], “inactive”. Further, the outcome in experiment [8], in experiment [9], in experiment [10], in experiment [11], in experiment [13] and in experiment [14] was inactive. The outcome with TIMP1, TIMP1 (gene 7076) is “inactive”; in experiment [15], “inactive”; in experiment [16], “inactive”; in experiment [17], “inactive”. The AC50 in experiment [5] is 7.05 µM (active); in experiment [6], 13.5 µM (active); in experiment [12] it was 9.92 µM (active).
`CCCCOC(=O)CCCCC(=O)OCCCC`: the outcome was “inactive” with MYC, MYC (gene 4609); “inactive” in experiment [1]; “inactive” in experiment [2]; “inactive” in experiment [3]; “inactive” in experiment [4]; “inactive” in experiment [6]. Further, the call in experiment [7], in experiment [8], in [9], in [10], in experiment [11] and in experiment [12] was inactive. Further, the outcome was “inactive” in experiment [13]; “inactive” in experiment [14]; “inactive” with TIMP1, TIMP1 (gene 7076); “inactive” in [15]; “inactive” in [16]. Besides, the AC50 in experiment [5] was 0.243 µM (active).
For `O=C1CCCCC1`, the outcome with MYC, MYC (gene 4609) is “inactive”; in [1], “inactive”; in experiment [2], “inactive”; in [3], “inactive”; in experiment [4], “inactive”; in experiment [5], “inactive”. In addition, the outcome in experiment [6], in experiment [7], in [8], in experiment [9], in experiment [10] and in experiment [11] was inactive. In addition, the outcome in experiment [12] was “inactive”; in experiment [13], “inactive”; in experiment [14], “inactive”; with TIMP1, TIMP1 (gene 7076) it was “inactive”; in [16], “inactive”. In addition, the AC50 in [15] is 0.0538 µM (active).
